Source: paper PMC8384837, “Expanding the binding specificity for RNA recognition by a PUF domain”
Changes are numbered by the printed parent chain.

Key:
Experiment in all cases: yeast three-hybrid, YBZ-1, SC-Leu-His + 0.5 mM 3-AT, 4 days
Conditions in all cases: tags: N-Gal4 AD-HA kept; label: inside an RPR1-promoter hybrid RNA with tandem MS2 sites; ssRNA
PUM1 PUF domain R5-TFY = PUM1 PUF domain R5-TFY (Homo sapiens, UniProt Q14671 828-1176, C1007T;R1008F;Q1011Y)
Procedure, shortened: (§1)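 Repeat regions from input (SC-Leu) and selection (SC-Leu-His + 0.5 mM 3-AT) plates were PCR-amplified and Illumina-sequenced after four days of growth. The cells were strain YBZ-1 with a LexA–MS2 coat fusion and a HIS3 reporter, co-expressing Pumilio-1 PUF domain libraries and matching RNA elements from a centromeric plasmid. The interaction score is the log change in variant frequency from input to selection, taken in log2 with a pseudocount of 1 for absent variants.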

PUM1 PUF domain R6-IYE = target: T1, PUM1 PUF domain R6-IYE (Homo sapiens, UniProt Q14671 828-1176, N1043I;Q1047E)
T1 sequence: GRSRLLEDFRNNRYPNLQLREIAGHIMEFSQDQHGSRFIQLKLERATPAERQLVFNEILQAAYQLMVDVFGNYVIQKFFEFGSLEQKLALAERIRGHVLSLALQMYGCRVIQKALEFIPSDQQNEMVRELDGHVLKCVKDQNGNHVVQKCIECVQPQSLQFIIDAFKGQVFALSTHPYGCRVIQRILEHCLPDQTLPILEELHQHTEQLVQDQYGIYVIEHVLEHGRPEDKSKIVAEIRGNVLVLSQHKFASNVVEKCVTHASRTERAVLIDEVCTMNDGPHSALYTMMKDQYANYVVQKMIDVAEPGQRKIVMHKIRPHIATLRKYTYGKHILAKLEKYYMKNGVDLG
Procedure, shortened: as §1

PUM1 PUF domain R6-LYL = target: T2, PUM1 PUF domain R6-LYL (Homo sapiens, UniProt Q14671 828-1176, N1043L;Q1047L)
T2 sequence: T1 sequence with I216L, E220L
Procedure, shortened: as §1

PUM1 PUF domain R4-SRN = PUM1 PUF domain R4-SRN (Homo sapiens, UniProt Q14671 828-1176, N971S;H972R;Q975N)
Procedure, shortened: as §1

PUM1 PUF domain R7-GCD = PUM1 PUF domain R7-GCD (Homo sapiens, UniProt Q14671 828-1176, S1079G;N1080C;E1083D)
Procedure, shortened: as §1

PUM1 PUF domain R5-RQQ = PUM1 PUF domain R5-RQQ (Homo sapiens, UniProt Q14671 828-1176, C1007R;R1008Q)
Procedure, shortened: as §1

PUM1 PUF domain R5-DRR = PUM1 PUF domain R5-DRR (Homo sapiens, UniProt Q14671 828-1176, C1007D;Q1011R)
Procedure, shortened: as §1

PUM1 PUF domain R1-KRA = PUM1 PUF domain R1-KRA (Homo sapiens, UniProt Q14671 828-1176, S863K;Q867A)
Procedure, shortened: as §1

PUM1 PUF domain R3-LRE = PUM1 PUF domain R3-LRE (Homo sapiens, UniProt Q14671 828-1176, C935L;Q939E)
Procedure, shortened: as §1

PUM1 PUF domain R6-EWK = target: T3, PUM1 PUF domain R6-EWK (Homo sapiens, UniProt Q14671 828-1176, N1043E;Y1044W;Q1047K)
T3 sequence: T1 sequence with I216E, Y217W, E220K
Procedure, shortened: as §1

Q: With “GGCUAGAACUAGUGGAUCCCCCGGCGCCCGGCGGCUCGAGCCCGGGUAAGUGUAAAUAGUCUGCAUGCCGCCGGGCGCCAUGCCUGCAGGUCGACUCUAGAAAACAUG” as the sequence, how does the binding signal (PUM1 PUF domain R5-TFY) read?
A: Its binding signal is 2.23 log2 enrichment (interaction score).

Q: And the binding signal (PUM1 PUF domain R6-IYE)?
A: Its binding signal is 2.5 log2 enrichment (interaction score).

Q: And the binding signal (PUM1 PUF domain R6-LYL)?
A: Its binding signal is 2.24 log2 enrichment (interaction score).

Q: What about the binding signal (PUM1 PUF domain R4-SRN) of the same sequence?
A: Its binding signal is 3.38 log2 enrichment (interaction score).

Q: Which binding signal (PUM1 PUF domain R4-SRN) does the source give for “GGCUAGAACUAGUGGAUCCCCCGGCGCCCGGCGGCUCGAGCCCGGGUAAGUGUAUAUAGUCUGCAUGCCGCCGGGCGCCAUGCCUGCAGGUCGACUCUAGAAAACAUG” here?
A: The binding signal was 0.7 log2 enrichment (interaction score).

Q: Which binding signal (PUM1 PUF domain R7-GCD) does the source give for “GGCUAGAACUAGUGGAUCCCCCGGCGCCCGGCGGCUCGAGCCCGGGUAAGUUUAAAUAGUCUGCAUGCCGCCGGGCGCCAUGCCUGCAGGUCGACUCUAGAAAACAUG” here?
A: The binding signal was 3.51 log2 enrichment (interaction score).

Q: Which binding signal (PUM1 PUF domain R5-RQQ) does the source give for “GGCUAGAACUAGUGGAUCCCCCGGCGCCCGGCGGCUCGAGCCCGGGUAAGUGUUAAUAGUCUGCAUGCCGCCGGGCGCCAUGCCUGCAGGUCGACUCUAGAAAACAUG” here?
A: Its binding signal is 5.69 log2 enrichment (interaction score).

Q: And the binding signal (PUM1 PUF domain R5-DRR)?
A: Its binding signal is 2.64 log2 enrichment (interaction score).

Q: Which binding signal (PUM1 PUF domain R6-LYL) does the source give for “GGCUAGAACUAGUGGAUCCCCCGGCGCCCGGCGGCUCGAGCCCGGGUAAGUGAAAAUAGUCUGCAUGCCGCCGGGCGCCAUGCCUGCAGGUCGACUCUAGAAAACAUG” here?
A: Its binding signal is 3.54 log2 enrichment (interaction score).

Q: “GGCUAGAACUAGUGGAUCCCCCGGCGCCCGGCGGCUCGAGCCCGGGUAAGUGUAAAUCGUCUGCAUGCCGCCGGGCGCCAUGCCUGCAGGUCGACUCUAGAAAACAUG” was tested. Which binding signal (PUM1 PUF domain R1-KRA) did it give?
A: The binding signal was 5.03 log2 enrichment (interaction score).

Q: For “GGCUAGAACUAGUGGAUCCCCCGGCGCCCGGCGGCUCGAGCCCGGGUAAGUGUAAGUAGUCUGCAUGCCGCCGGGCGCCAUGCCUGCAGGUCGACUCUAGAAAACAUG”, which binding signal (PUM1 PUF domain R3-LRE) is on record?
A: The binding signal was 3.1 log2 enrichment (interaction score).

Q: With “GGCUAGAACUAGUGGAUCCCCCGGCGCCCGGCGGCUCGAGCCCGGGUAAGUGUGAAUAGUCUGCAUGCCGCCGGGCGCCAUGCCUGCAGGUCGACUCUAGAAAACAUG” as the sequence, how does the binding signal (PUM1 PUF domain R5-RQQ) read?
A: The binding signal was 1.47 log2 enrichment (interaction score).

Q: For “GGCUAGAACUAGUGGAUCCCCCGGCGCCCGGCGGCUCGAGCCCGGGUAAGUGUCAAUAGUCUGCAUGCCGCCGGGCGCCAUGCCUGCAGGUCGACUCUAGAAAACAUG”, which binding signal (PUM1 PUF domain R5-RQQ) is on record?
A: Its binding signal is 5.36 log2 enrichment (interaction score).

Q: What about the binding signal (PUM1 PUF domain R5-DRR) of the same sequence?
A: Its binding signal is 3.48 log2 enrichment (interaction score).

Q: Which binding signal (PUM1 PUF domain R6-EWK) does the source give for “GGCUAGAACUAGUGGAUCCCCCGGCGCCCGGCGGCUCGAGCCCGGGUAAGUGGAAAUAGUCUGCAUGCCGCCGGGCGCCAUGCCUGCAGGUCGACUCUAGAAAACAUG” here?
A: Its binding signal is 2.84 log2 enrichment (interaction score).
